The record followed here is PubChem BioAssay AID686978 (National Center for Advancing Translational Sciences (NCATS), 2013).

The structures appear in SMILES notation. About 64,000 (15%) of roughly 420,000 compounds were called active. Inconclusive results (about 27%) are left out. Calls come from the whole dose curve; as a rule, active = well fitted inhibition curve with a large enough effect; inconclusive = small, poorly fitted or top-dose-only effect; inactive = flat fitted curve, though single readings scatter. These entries were drawn from the full list. Entries that show only a call come without a potency.
Potency is the fitted concentration of half-maximal effect.

A short description of the assay: qHTS for Inhibitors of human tyrosyl-DNA phosphodiesterase 1 (TDP1): qHTS in cells in absence of CPT. Note: nearly all actives have a fitted effect of over 55% in size. As to conditions: DT40 Tdp1-/- hTDP1 cells, no CPT, ATP luminescence, 48 h; activity change, negative = growth inhibition: at 46.2 µM (top of the series). A digest of the protocol:
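Luminescent ATP content (CellTiter-Glo) served as the growth readout. Knockout chicken DT40 cells expressing human TDP1 were exposed to compounds without camptothecin for a minimum 48 hr at 37 °C.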
In general terms: In qHTS, concentration-response curves come from the screen itself.
Take `CN(CC(=O)Nc1cccc2c1CCCC2)S(=O)(=O)c1ccc(Cl)cc1`: the Potency entry is “inactive”.
To `NS(=O)(=O)c1ccc(CCNC(=O)CCCCCn2c(=O)[nH]c3ccccc3c2=O)cc1` belongs “inactive”; to `[O-][n+]1ccc(OCc2ccccc2)cc1`, “inactive”; to `COc1ccc(C(=O)CSc2nnc(-c3ccco3)o2)cc1`, “inactive”.
In the case of `C/C(=N\NC(=O)c1cccc(N2CCCC2=O)c1)c1ccc(N)cc1` it was “inactive”.
In the case of `CC(OC(=O)CCC(=O)c1ccccc1)C(=O)Nc1ccc(F)cc1` (configuration not stated), the Potency entry is “inactive”.
To `COc1ccc(C(C#N)=C2C=CC(=NO)c3ccccc32)cc1` belongs 0.82 µM (active); to `CCNC(=O)Nc1ccc(S(=O)(=O)Nc2cnc(C)nc2C)cc1`, “inactive”.
`O=C(Cn1cnc2c(nnn2-c2ccccc2)c1=O)N1CCC(Cc2ccccc2)CC1`: the Potency is 20.6 µM (active).
In the case of `N#C/C(=C(\O)C(F)(F)F)c1nnc2n1CCCCC2` it was “inactive”; in that of `NC(=O)N1CCc2ccccc21`, “inactive”.
To `COc1ccc(C(=O)NCC[N+](C)(C)C)cc1` belongs “inactive”.
On to `Cc1cccc2sc(N(CCCN(C)C)C(=O)CCS(=O)(=O)c3ccccc3)nc12`, for which the Potency is 1.64 µM (active).
Take `COc1cc(C)ccc1OCC(=O)OCC(=O)c1ccc[nH]1`: the Potency entry is “inactive”.
Turning to `O=C(COC(=O)CCOc1ccccc1)Nc1cc(S(=O)(=O)N2CCCCC2)ccc1Cl`, the Potency result is “inactive”.
`COC(=O)c1ccc(NC(=O)CSc2nnc(C3CC3)n2C)cc1`: the Potency result was “inactive”.
In the case of `Cc1cccc(N(C(=O)c2ccc(CN3CCOCC3)o2)C(C(=O)NC2CCCCC2)c2ccc(F)cc2)c1` (configuration not stated), the Potency entry is “inactive”.
In the case of `COc1ccccc1NC(=O)N(O)C1(C#N)CCCCC1` it was “inactive”; in that of `CC(=O)N1c2ccc(S(=O)(=O)N3CCC(C(=O)NCc4ccc(F)cc4)CC3)cc2CC1C` (configuration not stated), “inactive”; in that of `COc1cc(SC#N)ccc1N=Cc1c(C)[nH]n(-c2ccc(C)cc2)c1=O`, 3.66 µM (active).
In the case of `CCOC(=O)C1=C(CC)Nc2ccccc2N=C1N` it was “inactive”; in that of `COc1cc(OC)cc(C(=O)OCC(=O)Nc2sccc2C(N)=O)c1`, 18.4 µM (active); in that of `CC(C)C[C@H]1CNC(=O)C(=O)N1C[C@@H]1CCCN1C[C@H](Cc1ccccc1)N1C[C@H](CC(C)C)N(CC2CCCCCC2)C(=O)C1=O`, “inactive”.
As for `Cc1cc(NC(=O)CSCc2ccccc2C)no1`, the Potency result is “inactive”.
To `CCCNC(=O)c1ccc(N2CCC3(CC2)CC(c2cccc(Br)c2)=NO3)c(NC(=O)c2ccco2)c1` belongs 6.51 µM (active).
In the case of `CCOc1ccc(-n2c(SCC(=O)Nc3ccc(OC)cc3)nc3sc4c(c3c2=O)CCN(C)C4)cc1` it was “inactive”; in that of `CCCCc1nc2cc(C(=O)NCCc3cnn(C)c3)ccc2o1`, “inactive”.
For the molecule `O=C(NCc1cccnc1)c1cc(S(=O)(=O)N2CCOCC2)c(Cl)cc1Cl`, the Potency result is “inactive”.
In the case of `COc1ccc(C(=O)CCC(=O)Nc2ccc(Cl)cc2)cc1`, the Potency entry was “inactive”.
For `Cc1sc2ccccc2c1CNC[C@H]1O[C@@H](n2ccc(=O)[nH]c2=O)[C@H](O)[C@@H]1O`, the Potency result was “inactive”.
To `CCOc1ccc(C(C)C)cc1S(=O)(=O)n1nc(C)cc1C` belongs 13 µM (active); to `Cc1ccc(-c2nnc3c4ccccc4c(C)nn23)cc1NC(=O)c1cccc(Br)c1`, “inactive”.
Take `COc1ccccc1N1CCN(Cc2nnnn2CCc2ccccc2)CC1`: the Potency entry was “inactive”.
In the case of `CCOc1ccccc1CNC(=O)C1CCCN(S(=O)(=O)c2ccc3c(ccn3C)c2)C1` (configuration not stated) it was 16.4 µM (active).
For the molecule `CCOc1ccc2[nH]c3nc(SCC(=O)NC4CCCC4)nnc3c2c1`, the Potency is 6.51 µM (active).
In the case of `Fc1ccc(-c2ccc(-c3nn4c(-c5ccco5)nnc4s3)o2)cc1`, the Potency entry is “inactive”.
Take `Cc1nn(CC(=O)NCc2ccccn2)c(C)c1[N+](=O)[O-]`: the Potency result was “inactive”.
To `O=C(c1cc(-c2ccccc2O)on1)N1CCCC1` belongs “inactive”; to `CC(NCCc1ccc(S(N)(=O)=O)cc1)C(=O)NCc1ccccc1` (configuration not stated), “inactive”.
For `Cc1cn(C2CC(O)C(CO)O2)c(=O)n(CCCc2ccccc2)c1=O` (configuration not stated), the Potency entry is “inactive”.
For the molecule `CCN(CC)CCN(C)C(c1ccnc2ccccc12)c1nnnn1-c1ccc2c(c1)OCCO2` (configuration not stated), the Potency was 18.4 µM (active).
To `COC(=O)c1cc(NC(=O)c2ccco2)ccc1N1CCOCC1` belongs “inactive”; to `Cc1ccc(S(=O)(=O)N2CCN=C2SCc2c(F)cccc2Cl)cc1`, 11.6 µM (active).
To `CCOc1ccc(NC(=O)CSc2c3c(nc4ccccc24)CCCC3)cc1` belongs 16.4 µM (active); to `O=C(C[n+]1ccccc1)N/N=C/c1ccc(O)cc1`, “inactive”; to `C=CCNC(=O)c1csc(-c2ccccc2)n1`, “inactive”.
In the case of `CCCc1cc(=O)n2[nH]c(SCc3ccccc3)nc2n1` it was “inactive”.
`Cn1c(N)c(C(=O)COC(=O)/C=C/c2cccc(C(F)(F)F)c2)c(=O)n(C)c1=O`: the Potency result was “inactive”.
Regarding `c1ccc(-c2csc(N3CCc4ccccc4C3)n2)cc1`, the Potency entry was “inactive”.
In the case of `COc1ccc(C(C)(O)c2nc(-c3cc(F)cc(F)c3)cs2)cc1` (configuration not stated) it was 16.4 µM (active).
To `Cc1cc(C)cc(C(=O)N2CCN=C2SCc2ccc([N+](=O)[O-])cc2)c1` belongs “inactive”.
Take `O=C(O)c1cc(S(=O)(=O)N(Cc2ccccc2)c2cccc(C(F)(F)F)c2)ccc1Cl`: the Potency result was “inactive”.
In the case of `CC(=O)NC(=S)Nc1ccc(NC(=O)c2cccnc2)cc1` it was “inactive”; in that of `CCc1nnc(NC(=O)Cc2cccs2)s1`, “inactive”.
As to `O=C(c1cc(C2CCCCN2S(=O)(=O)c2ccccc2)on1)N1CCOCC1` (configuration not stated), the Potency entry was “inactive”.
In the case of `CCOc1cc2ccccc2cc1C(=O)Nc1ccccn1`, the Potency entry is “inactive”.
To `COc1cc(NC(=O)c2cccs2)ccc1NC(=O)c1ccccc1Cl` belongs “inactive”; to `O=C(CSc1ccccn1)N1CCN(S(=O)(=O)c2ccc(Cl)cc2)CC1`, “inactive”.
As to `COc1ccc(-c2oc3ncnc(NCCCO)c3c2-c2ccc(OC)cc2)cc1`, the Potency was 16.4 µM (active).
In the case of `CCOC(=O)N1CCN(S(=O)(=O)c2ccc(Br)cc2)CC1` it was “inactive”; in that of `Fc1ccc(COc2cccc(-c3n[nH]c(=S)o3)c2)cc1`, “inactive”; in that of `CC(=O)Nc1ccc(S(=O)(=O)N(C)CC(=O)NCCC2=CCCCC2)cc1`, “inactive”.
Take `CCC(C)C(=O)Nc1cc([N+](=O)[O-])ccc1Cl` (configuration not stated): the Potency result is “inactive”.
In the case of `O=C(CCSCCc1ccccn1)Nc1nccs1` it was “inactive”; in that of `CCOc1ccc(S(=O)(=O)NCCCn2ccnc2)cc1NC(C)=O`, “inactive”; in that of `COc1cccc(NC(=O)c2nn(-c3ccc(OC)cc3OC)c(=O)c3ccccc23)c1`, “inactive”.
On to `Cc1c(NC(=O)c2cccnc2)c(=O)n(-c2ccccc2)n1C`, for which the Potency entry was “inactive”.
In the case of `Cc1ccc(CNC(=O)C2CCN(S(=O)(=O)c3ccc4nc5c(c(C(=O)O)c4c3)CC(C)CC5)CC2)cc1` (configuration not stated) it was “inactive”.
To `COc1ccccc1NC(=S)NC(=O)C(C)C` belongs “inactive”; to `COc1ccc(CN(C)C(=O)c2cc(-c3ccc(C)cc3C)nc3ccccc23)c(OC)c1OC`, 11.6 µM (active).
For the molecule `O=C1CCCc2nn(-c3ccccc3)nc21`, the Potency result was “inactive”.
Regarding `CCc1ccc(N2CC(C(=O)NC3=NCCS3)CC2=O)cc1` (configuration not stated), the Potency entry was “inactive”.
In the case of `COc1ccccc1N(CC(=O)N/N=C(\C)c1ccccc1O)S(=O)(=O)c1ccc(C)cc1` it was 1.64 µM (active).
In the case of `CCOC(=O)N1CCC(Nc2c(NCCN3CCN(c4cccc(Cl)c4)CC3)c(=O)c2=O)CC1` it was “inactive”; in that of `COc1ccc(CCNC(=O)CN2CCC(n3nnc4cc(F)ccc43)CC2)cc1OC`, “inactive”.
In the case of `COc1ccc(CN2C(=O)CN=C2Nc2ccc(C)cc2C)cc1` it was “inactive”; in that of `COc1ccc(OCCCCN2CCC(C)CC2)cc1`, “inactive”.
For `COc1cc(NC(=O)c2cc(-c3ccc(F)cc3OC(C)C)n[nH]2)cc(OC)c1OC`, the Potency is 11.6 µM (active).
In the case of `O=C(CNS(=O)(=O)c1ccccc1)N1CCN(C(=O)c2ccco2)CC1` it was “inactive”; in that of `Cc1ccsc1/C=N/n1c(=S)[nH]nc(C)c1=O`, 13 µM (active); in that of `CC1=CC2=NC(=O)CC(C)(C(=O)N(CC(=O)NC(C)(C)C)Cc3ccccc3)N2C=C1` (configuration not stated), “inactive”.
On to `O=C(OC(C(=O)NC1CCCC1)c1ccc(F)cc1)c1ccno1` (configuration not stated), for which the Potency entry was “inactive”.
In the case of `Cc1ccc(N2C(=O)CC(NCc3ccc4c(c3)OCO4)C2=O)cc1Cl` (configuration not stated) it was “inactive”; in that of `O=C(/C=C/c1ccc(Cl)c([N+](=O)[O-])c1)c1ccc(O)cc1`, 4.61 µM (active); in that of `O=C(NC(=S)Nc1ccc(NC(=O)c2cccs2)cc1)c1ccc([N+](=O)[O-])cc1`, “inactive”.
In the case of `Cc1cccc(NC(=O)Cc2ccc(Br)cc2)n1` it was “inactive”; in that of `CCOc1cc2[nH]c(=O)n(CCC(=O)NCc3ccc(OC)cc3)c(=O)c2cc1OCC`, “inactive”.
To `CSCCC(Nc1nc2ccccc2s1)C(=O)O` (configuration not stated) belongs “inactive”.
`O=c1onc(-c2cccs2)n1Cc1ccccc1`: the Potency entry was “inactive”.
Take `CCCNC(=O)c1cc2c(c(-c3cccc(-c4ccc(C#N)cc4)c3)n1)[C@@H](CCO)N(C(=O)CC)C2`: the Potency is 18.4 µM (active).
In the case of `COc1ccccc1-n1nnnc1SCC(=O)NC(=O)Cc1ccccc1` it was “inactive”; in that of `O=C(c1cccnc1)N1CCN(S(=O)(=O)c2cccs2)CC1`, “inactive”; in that of `NC(=O)C1CCN(CC(O)CSc2ccc(F)cc2)CC1` (configuration not stated), “inactive”.
On to `O=c1c2ccccc2cnn1Cc1n[nH]c(=S)n1-c1ccccc1F`, for which the Potency entry is “inactive”.
To `Cc1ccc(/C=N/NC(=O)CSc2nc3ccccc3o2)cc1` belongs 23.1 µM (active).
In the case of `Cn1c(=N)n(CC(O)c2cccs2)c2ccccc21` (configuration not stated), the Potency result is “inactive”.
In the case of `O=C(Nc1ccc([N+](=O)[O-])cc1)OCCc1ccccn1` it was “inactive”.
